Rows were chosen to be rich in hits. Some 3% of all compounds tested hit in one or more screens of this group.
LmPK inh – qHTS Assay for Inhibitors of Leishmania Mexicana Pyruvate Kinase (LmPK); Q27686; actives 0.37% (n = 290,000); Potency, µM (top dose mostly 57.5 µM), most hits filed as inhibitors; purified LmPK, Kinase-Glo ATP luminescence, 1 h
Target sequence (Q27686 whole entry, looked up): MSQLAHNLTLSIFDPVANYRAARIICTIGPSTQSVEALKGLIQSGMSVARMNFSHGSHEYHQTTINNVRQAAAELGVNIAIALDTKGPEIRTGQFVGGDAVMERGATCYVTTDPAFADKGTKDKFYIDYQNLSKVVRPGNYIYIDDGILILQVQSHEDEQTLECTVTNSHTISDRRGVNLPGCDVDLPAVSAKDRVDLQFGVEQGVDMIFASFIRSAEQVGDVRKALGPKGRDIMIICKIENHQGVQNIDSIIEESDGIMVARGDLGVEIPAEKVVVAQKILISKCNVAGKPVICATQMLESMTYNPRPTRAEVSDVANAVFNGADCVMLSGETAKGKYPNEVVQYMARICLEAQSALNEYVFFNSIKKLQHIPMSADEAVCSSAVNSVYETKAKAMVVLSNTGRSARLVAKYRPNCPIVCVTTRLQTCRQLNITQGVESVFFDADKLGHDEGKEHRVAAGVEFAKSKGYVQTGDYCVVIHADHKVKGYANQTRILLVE
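Purified LmPK (0.1 nM) with 0.5 mM PEP and 0.1 mM ADP in imidazole buffer pH 7.2 with MgCl2/KCl, 1 h at room temperature. ATP formed was read by luciferase luminescence and normalized to no-enzyme and uninhibited controls.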
Sm TGR inh – qHTS Assay for the Inhibitors of Schistosoma Mansoni Peroxiredoxins. Schistosoma mansoni thioredoxin glutathione reductase (TGR), Q962Y6. purified TGR, DTNB reduction, TNB absorbance 405 nm. Potency, µM (doses to about 114 µM), actives largely listed as inhibitors. actives 3% (n = 360,000). AID 485364, 2010; note: nearly all actives have a fitted effect of over 60% in size
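First, TGR (20 nM dispensed) and NADPH were mixed with compound. Second, a 15 min room-temperature incubation followed. Third, further NADPH and then DTNB were added to start the reaction. Finally, TNB absorbance was monitored kinetically.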
RE007 growth inh – qHTS Assay for Inhibitors of the HIV-1 protein Vpr. AID 651644, 2012. actives 0.21% (n = 360,000). S. pombe RE007 Vpr strain, BacTiter-Glo ATP luminescence, 24 h. Potency, µM (series often up to 92.2 µM), usual class: inhibitors; active = well fitted falling curve with a large enough effect; inconclusive = small, poorly fitted or top-dose-only effect; inactive = no such curve, though single readings can be large or run the other way; note: nearly all actives have a fitted effect of over 50% in size
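Fission yeast strain RE007, carrying one chromosomally integrated HIV-1 vpr copy, was seeded at OD 0.01 in PMG+AL medium with 23 nL pinned compound. After 24 h at 30 °C and 99% humidity, viability was read by BacTiter-Glo luminescence.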
TbPYK inhibitor – qHTS of Trypanosoma Brucei Inhibitors | pyruvate kinase (Trypanosoma brucei), Q57TT1 | TbPYK enzyme, Kinase-Glo Plus ATP luminescence, 45 min | Potency, µM (series often up to 76.8 µM), actives largely listed as inhibitors | actives 0.12% (n = 410,000); note: nearly all actives have a fitted effect of over 50% in size
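T. brucei PYK with substrate was exposed to pin-transferred compounds across a concentration series, then started with 130 uM ADP (final). After 45 min at room temperature, Kinase-Glo Plus luminescence was read, normalized and curve-fitted.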
Hits are given with their value; n = inactive; u = inconclusive; x = no result given; [ ] = another dose, or the depositor's remark. Unless noted, calls come from the whole dose curve; as a rule, active = well fitted curve in the direction sought with a large enough effect; inconclusive = small, poorly fitted or top-dose-only effect, or another doubt; inactive = no such curve, though single readings can be large; an effect the other way counts as inactive or inconclusive.

SMILES	LmPK inh	Sm TGR inh	RE007 growth inh	TbPYK inhibitor
CCCCc1n[nH]c(=S)n1Cc1ccc(Cl)cc1	u	n	n	10µM
COc1cc(C(=O)Nc2ccc3oc(-c4ccc(C)c(Br)c4)nc3c2)cc(OC)c1OC	x	n	x	n
O=C(CCN1C(=O)C2CCCCC2C1=O)N1CCN(S(=O)(=O)c2ccccc2)CC1 (stereo not given)	x	n	n	n
O=C(Nc1cc(-c2ccc(F)c(F)c2)no1)c1ccccc1F	x	n	x	n
COc1ccc(-n2c(SCC(=O)N(C)C3CCS(=O)(=O)C3)nc3ccc(O)cc3c2=O)cc1OC (stereo not given)	x	x	n	n
CSc1nc(O)c(C(c2ccc(F)cc2)c2c(O)nc(SC)[nH]c2=O)c(=O)[nH]1	x	x	n	n
CN=c1scc(C)n1/N=C/c1ccc2c(c1)OCO2	16µM	n	u	n
COc1ccc(C2C3=C(CC(C)(C)CC3=O)Nc3c2c(=O)[nH]c(=O)n3Cc2ccccc2)cc1OC (stereo not given)	n	n	n	n
CC1(C)Cc2nc3oc4c(=O)n(CC(=O)Nc5ccccc5)cnc4c3cc2CO1	n	n	n	n
COC1CC2CCC(C)[C@](O)(O2)C(=O)C(=O)N2CCCCC2C(=O)OC(C(C)CC2CCC(O)C(OC)C2)CC(=O)C(C)/C=C(/C)C(O)C(OC)C(=O)C(C)CC(C)C=CC=C/C=C\1C (stereo not given in full)	x	x	x	n
O=C(CC1Oc2ccccc2NC1=O)NC1CC1 (stereo not given)	n	79µM	x	x
Cc1ccccc1-c1nc(CS(=O)CC(=O)NC(C)CCc2ccccc2)c(C)o1 (stereo not given)	n	0.141µM	n	n
CC1CCN(c2oc(-c3ccco3)nc2S(=O)(=O)c2ccccc2)CC1	n	n	n	n
O=C(C[n+]1ccccc1)Nc1ccccc1[N+](=O)[O-]	n	u	n	n
O=C(O)c1ccc(NC2=C(n3nnc4ccccc43)C(=O)c3ccccc3C2=O)cc1	n	7.08µM	n	n
Cn1cc(Br)c(C(=O)NNC(=O)c2cccc(Br)c2)n1	n	35µM	n	n
CC(=O)c1ccc(S(=O)(=O)NCCCC(=O)N(C)Cc2ccc3c(c2)OCO3)cc1	x	15.8µM	n	n
CCOC(=O)CSc1nnc(C)c(=O)[nH]1	n	n	n	n
COc1ccc(-c2n[nH]c(=S)n2Cc2ccccc2)cc1	u	n	n	u
CCN(Cc1ccccc1)S(=O)(=O)c1cc(C(=O)Nc2cc(Cl)cc(Cl)c2)ccc1F	x	n	x	n
CCOC(=O)c1[nH]c(C)c(/C(O)=C2\C(=O)C(=O)N(CCN(C)C)C2c2ccco2)c1C (stereo not given)	n	56µM	n	n
Cn1cnc([N+](=O)[O-])c1Cl	n	4µM	n	n
CCCCN1C(=O)/C(=C/C=C/c2ccco2)C(=O)NC1=S	n	4.5µM	n	n
Cc1cccc(C(=O)NCC(c2cccs2)S(=O)(=O)c2cccs2)c1 (stereo not given)	x	u	x	n
COc1cccc(CNC(=O)CCCN2C(=O)CCn3nc(-c4cccn4C)cc32)c1	x	n	x	n
SMILES	LmPK inh	Sm TGR inh	RE007 growth inh	TbPYK inhibitor
CCOc1ccc(NC(=O)c2nn(C)cc2Br)cc1	32µM	n	n	n
CCOc1ccc(NC(=O)c2nn(C)c3c2COc2ccccc2-3)cc1	x	7.9µM	x	n
O=P(O)(O)C(O)(Cc1cnc2ccccn12)P(=O)(O)O	x	x	x	n
COc1ccc(N2C(=O)CC(Nc3cccc(C(C)=O)c3)C2=O)cc1OC (stereo not given)	n	56µM	n	n
C=Cc1ccc(Cn2c(=O)cc(C)c3c(C)nn(C)c32)cc1	x	n	x	n
CNC(=O)COc1ccc(NC(=O)CCn2nc(-c3ccc(C)cc3)c3ccccc3c2=O)cc1	x	n	x	n
Cc1cc(Br)ccc1NC(=O)CN1C(=O)C2CC=CCC2C1=O (stereo not given)	x	13µM	n	n
COc1ccc(-c2csc(C(C)(O)c3ccc(F)c(F)c3)n2)cn1 (stereo not given)	x	x	n	n
CCOC(=O)c1c(C)n(Cc2ccc3c(c2)OCO3)c2ccc(O)cc12	n	n	n[3.69 µM]	x
